SMILES strings stand for the structures. The source made the active and inactive calls.

Data on five compounds can be found in PubChem BioAssay.

For one experiment, the target named is Albumin (Bos taurus) (UniProt P02769). Kind of experiment: compounds binding labelled BSA control protein – biochemical, small-molecule microarray, Alexa647 label, 635/667 nm fluorescence, artefact control for SMM control protein annotation, profiling panel (AID 1118).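 Note: score merges 667 nm emission intensity and signal-to-noise per printed compound spot.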 The following applies: BSA-A647 binding, fluorescence 635 nm, higher = more signal.
Experiment [1] is described as follows: probe aXIP binding to arrayed compounds – biochemical, NeuroSMM set, 635/667 nm fluorescence, primary screen (AID 1119).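 Note: probe is the protein aXip251-270 applied at 1 µg/mL to compound-printed slides; binding of probe to printed compounds measured as 667 nm fluorescence plus signal to noise.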 Conditions: small-molecule microarray, higher = more signal, called active from +8 up or from −8 down.
Experiment [2] can be described thus: probe aNOTCH3 binding on compound microarray – biochemical, small-molecule microarray, 635/667 nm fluorescence, primary screen (AID 1120).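 Note: probe is a biotin-tagged antibody raised against NOTCH3 rather than NOTCH3 protein; score merges spot fluorescence near 667 nm with spot signal to noise.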 The following applies: higher = more signal.
Experiment [3] is described as follows: probe aNOTCH2 binding on compound microarray – biochemical, small-molecule microarray, 635/667 nm fluorescence, primary screen (AID 1121).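 Note: score merges feature fluorescence read at 667 nm with its signal to noise.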 Conditions: higher = more signal.
Experiment [4] deals with Carbonic anhydrase 2 (Homo sapiens) (UniProt P00918). Description: compounds binding carbonic anhydrase 2 – biochemical, small-molecule microarray, Alexa647-labelled CAII, profiling panel (AID 1122). The following applies: CAII-A647 binding fluorescence, higher = more signal.
A short description of experiment [5]: COS7 lysate on small-molecule microarray, probe aHis, 635 nm (AID 1123).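 Note: z-score combines 667nm fluorescence intensity with signal-to-noise per printed compound spot.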 The following applies: COS7 cell lysate, fluorescence, higher = more signal.
Experiment [6] can be described thus: probe aLAP1 signal on lysate-treated microarray – cell lysate, small-molecule microarray, COS7 lysate, primary screen (AID 1124).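 Note: lysate comes from COS7 cells expressing LAP1 and is applied at 0.3 µg/mL; score merges spot fluorescence near 667 nm with signal-to-noise over triplicate slides.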 The following applies: probe aLAP1, fluorescence, higher = more signal.
In another experiment the test system is Sam68 (KHDRBS1). Kind of experiment: compounds binding KHDRBS1 protein – biochemical, small-molecule microarray, 635 nm fluorescence, primary screen (AID 1125).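 Note: score merges 667 nm channel intensity with signal to noise over triplicate slides.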 The following applies: higher = more signal.
Experiment [7] concerns Chordin-like protein 2 (CHRDL2). Description: compounds binding chordin-like 2 – biochemical, small-molecule microarray, 635 nm fluorescence, primary screen (AID 1126).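 Note: printed compound slides probed with Chrdl2 protein at 4 µg/mL for 1 h at 4 C; score merges 667 nm emission intensity with signal to noise over three replicate slides.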 The following applies: fluorescence 635 nm, higher = more signal.
Experiment [8] addresses Concanavalin-A (Canavalia ensiformis) (UniProt P02866). Description: compounds binding concanavalin A lectin – biochemical, small-molecule microarray, Alexa647 label, 635 nm, artefact control for SMM control protein annotation, primary screen (AID 1127).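 Note: z combines 667 nm emission intensity with signal-to-noise across three replicate slides.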 Conditions: ConA-A647 binding fluorescence, higher = more signal.
Experiment [9] can be described thus: compounds binding Alexa647 anti-His antibody – biochemical, small-molecule microarray, 635 nm fluorescence, artefact control for SMM control protein annotation, primary screen (AID 1128).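 Note: score merges feature fluorescence with signal-to-noise for each printed compound spot.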 The following applies: higher = more signal.
Experiment [10] deals with Human papillomavirus type 1a E7 protein (residues 1-88). Kind of experiment: HPV1a E7 small-molecule binders, primary screen, biochemical, small-molecule microarray, residues 1-88, 635 nm (AID 1129). Conditions: small-molecule microarray binding, fluorescence 635 nm; higher = more signal.
Experiment [11] addresses Focal adhesion kinase 1 (Homo sapiens) (UniProt Q05397). Kind of experiment: PTK2 protein binding on printed compound slides – biochemical, small-molecule microarray, 635/667 nm fluorescence, BSA, DTT, primary screen (AID 1130).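 Note: composite of spot emission at 667 nm and signal to noise over triplicate slides.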 The following applies: 635 nm fluorescence, higher = more signal.
For experiment [12], the system named is Fibrinogen (Alexa647-labelled). Kind of experiment: Alexa647-fibrinogen binding to printed small molecules – biochemical, small-molecule microarray, 635/667 nm fluorescence, artefact control for SMM control-protein annotation, profiling panel (AID 1131).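 Note: z-score merges 667 nm fluorescence with per-spot signal-to-noise over triplicate slides.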 The following applies: fibrinogen-A647 binding fluorescence, higher = more signal.
Experiment [13] deals with Follistatin (Homo sapiens) (UniProt P19883). Kind of experiment: FST protein binding to printed compounds – biochemical, small-molecule microarray, 635/667 nm fluorescence, primary screen (AID 1132). The following applies: 635 nm fluorescence, higher = more signal.
In experiment [14] the target is Fibroblast growth factor 2 (Homo sapiens) (UniProt P09038). Kind of experiment: basic fibroblast growth factor binding to printed compounds – biochemical, small-molecule microarray, 635/667 nm fluorescence, primary screen (AID 1133). The following applies: FGF2, fluorescence 635/667, higher = more signal.
A short description of experiment [15]: JC-1 mitochondrial potential readout, lung cancer cells – cell-based, A549, JC-1 fluorescence, basal, 24 h, 100 nL, profiling panel (AID 1138).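 Note: A549 lung adenocarcinoma cells under basal conditions with no added stimulus; test concentration not given here.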 The following applies: higher = more signal.
The next experiment concerns Lefty1. Kind of experiment: Lefty1 protein binding to printed compounds – biochemical, small-molecule microarray, 635/667 nm fluorescence, primary screen (AID 1139). Conditions: fluorescence 635/667, higher = more signal.
The subject of experiment [16] is wheat germ agglutinin (Triticum aestivum), Alexa647-labelled. Kind of experiment: Alexa647-WGA lectin binding to printed small molecules – biochemical, small-molecule microarray, 635/667 nm fluorescence, artefact control for SMM control-protein annotation, profiling panel (AID 1140).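 Note: score merges 667 nm feature emission with signal to noise over triplicate slides.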 Conditions: WGA-A647 binding, 635 nm fluorescence, higher = more signal.
For experiment [17], the target named is Luciferin 4-monooxygenase (Photinus pyralis) (UniProt P08659). Description: inhibition of purified Photinus pyralis luciferase – biochemical, luminescence, purified enzyme, 2006 set, primary screen (AID 1141).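 Note: cell-free assay with purified firefly luciferase at 100 ng per well in PBS; test concentration not given here.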 Conditions: purified firefly luciferase, SteadyGlo luminescence, 30 min; higher = more signal, called active from +8 up or from −8 down.
Sequence of Luciferin 4-monooxygenase (Photinus pyralis) (P08659 whole entry, looked up): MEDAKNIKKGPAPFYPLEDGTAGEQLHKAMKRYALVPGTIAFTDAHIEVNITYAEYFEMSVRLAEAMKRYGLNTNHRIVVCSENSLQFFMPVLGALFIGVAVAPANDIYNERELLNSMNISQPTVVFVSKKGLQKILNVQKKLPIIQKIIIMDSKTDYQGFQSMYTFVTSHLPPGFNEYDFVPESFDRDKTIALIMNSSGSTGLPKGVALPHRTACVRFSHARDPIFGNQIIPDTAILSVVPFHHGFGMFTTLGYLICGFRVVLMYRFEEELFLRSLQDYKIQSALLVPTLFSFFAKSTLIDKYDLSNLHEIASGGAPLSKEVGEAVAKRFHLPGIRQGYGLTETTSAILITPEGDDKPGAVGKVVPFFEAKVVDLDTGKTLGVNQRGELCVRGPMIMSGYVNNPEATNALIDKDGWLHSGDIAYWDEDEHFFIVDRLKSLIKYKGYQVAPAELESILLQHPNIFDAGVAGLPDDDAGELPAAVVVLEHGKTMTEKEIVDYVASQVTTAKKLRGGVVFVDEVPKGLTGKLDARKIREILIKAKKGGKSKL

Sequence of Albumin (Bos taurus) (P02769 whole entry, looked up): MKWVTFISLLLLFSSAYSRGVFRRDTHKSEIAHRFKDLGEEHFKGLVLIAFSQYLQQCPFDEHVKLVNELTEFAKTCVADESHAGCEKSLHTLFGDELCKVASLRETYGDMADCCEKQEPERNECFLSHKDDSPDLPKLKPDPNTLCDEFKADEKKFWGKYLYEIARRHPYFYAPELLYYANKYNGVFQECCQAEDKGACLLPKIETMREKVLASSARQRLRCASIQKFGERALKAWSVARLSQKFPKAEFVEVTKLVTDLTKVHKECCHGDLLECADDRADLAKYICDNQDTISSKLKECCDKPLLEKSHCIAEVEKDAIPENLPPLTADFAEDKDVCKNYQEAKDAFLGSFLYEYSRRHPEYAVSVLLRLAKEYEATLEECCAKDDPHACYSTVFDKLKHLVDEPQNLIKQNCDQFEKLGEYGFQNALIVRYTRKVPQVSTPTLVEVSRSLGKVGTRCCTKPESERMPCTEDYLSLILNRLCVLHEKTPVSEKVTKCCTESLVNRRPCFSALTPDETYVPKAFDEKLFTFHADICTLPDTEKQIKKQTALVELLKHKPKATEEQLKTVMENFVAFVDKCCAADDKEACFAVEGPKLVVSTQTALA
Sequence of Fibroblast growth factor 2 (Homo sapiens) (P09038 whole entry, looked up): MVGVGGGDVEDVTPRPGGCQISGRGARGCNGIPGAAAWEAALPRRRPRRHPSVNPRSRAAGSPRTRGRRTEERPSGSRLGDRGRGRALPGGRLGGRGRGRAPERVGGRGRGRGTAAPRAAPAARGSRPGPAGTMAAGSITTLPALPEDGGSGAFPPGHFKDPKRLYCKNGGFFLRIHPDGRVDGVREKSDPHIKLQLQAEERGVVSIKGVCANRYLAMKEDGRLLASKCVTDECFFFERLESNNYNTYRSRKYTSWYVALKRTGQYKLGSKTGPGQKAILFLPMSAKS
Sequence of Follistatin (Homo sapiens) (P19883 whole entry, looked up): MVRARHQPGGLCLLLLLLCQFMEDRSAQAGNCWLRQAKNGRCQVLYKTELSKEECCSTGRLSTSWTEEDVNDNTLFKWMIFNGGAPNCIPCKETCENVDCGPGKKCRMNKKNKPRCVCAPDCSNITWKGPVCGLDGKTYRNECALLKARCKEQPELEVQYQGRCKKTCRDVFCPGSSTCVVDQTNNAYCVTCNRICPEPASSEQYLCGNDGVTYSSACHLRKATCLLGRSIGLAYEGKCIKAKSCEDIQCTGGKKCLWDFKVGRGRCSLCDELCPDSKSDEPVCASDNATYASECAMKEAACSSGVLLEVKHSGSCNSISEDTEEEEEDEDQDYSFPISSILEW
Sequence of Focal adhesion kinase 1 (Homo sapiens) (Q05397 whole entry, looked up): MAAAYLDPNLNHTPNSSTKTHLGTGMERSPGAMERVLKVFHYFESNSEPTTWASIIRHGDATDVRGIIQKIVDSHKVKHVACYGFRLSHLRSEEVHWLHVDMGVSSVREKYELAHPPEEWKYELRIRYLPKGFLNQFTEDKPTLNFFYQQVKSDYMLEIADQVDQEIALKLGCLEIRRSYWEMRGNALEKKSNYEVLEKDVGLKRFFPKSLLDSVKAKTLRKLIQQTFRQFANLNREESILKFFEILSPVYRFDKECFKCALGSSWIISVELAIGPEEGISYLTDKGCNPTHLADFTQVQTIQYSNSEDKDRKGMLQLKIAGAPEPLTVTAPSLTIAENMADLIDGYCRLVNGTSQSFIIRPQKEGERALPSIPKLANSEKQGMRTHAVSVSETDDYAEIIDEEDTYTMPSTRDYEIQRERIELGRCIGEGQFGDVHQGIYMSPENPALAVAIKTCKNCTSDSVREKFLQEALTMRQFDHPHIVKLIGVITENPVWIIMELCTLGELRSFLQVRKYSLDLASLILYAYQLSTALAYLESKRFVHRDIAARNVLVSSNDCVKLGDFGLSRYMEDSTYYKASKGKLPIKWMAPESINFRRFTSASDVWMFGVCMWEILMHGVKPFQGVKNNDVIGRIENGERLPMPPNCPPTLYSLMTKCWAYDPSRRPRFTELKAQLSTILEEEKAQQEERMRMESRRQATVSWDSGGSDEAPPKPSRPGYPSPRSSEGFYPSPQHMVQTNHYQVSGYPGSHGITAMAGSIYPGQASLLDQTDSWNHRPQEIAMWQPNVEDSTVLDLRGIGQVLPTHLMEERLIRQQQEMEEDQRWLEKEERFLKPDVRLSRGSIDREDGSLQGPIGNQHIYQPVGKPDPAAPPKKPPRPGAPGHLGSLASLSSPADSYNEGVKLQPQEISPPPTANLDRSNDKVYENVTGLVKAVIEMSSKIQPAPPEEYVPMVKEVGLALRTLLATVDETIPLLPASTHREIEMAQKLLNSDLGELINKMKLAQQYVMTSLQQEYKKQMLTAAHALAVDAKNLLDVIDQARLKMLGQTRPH
Sequence of Concanavalin-A (Canavalia ensiformis) (P02866 whole entry, looked up): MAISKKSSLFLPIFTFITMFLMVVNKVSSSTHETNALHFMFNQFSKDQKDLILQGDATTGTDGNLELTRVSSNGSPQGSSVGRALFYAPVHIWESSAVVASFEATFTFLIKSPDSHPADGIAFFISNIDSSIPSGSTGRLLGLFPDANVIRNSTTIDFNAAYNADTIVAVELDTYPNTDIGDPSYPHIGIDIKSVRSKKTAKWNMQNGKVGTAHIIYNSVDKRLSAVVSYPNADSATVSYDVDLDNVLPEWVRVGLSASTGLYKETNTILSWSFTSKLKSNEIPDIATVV

In the case of `COc1ccc([Si](C)(C)[C@H]2[C@H](CC(=O)N(CCO)Cc3ccccc3)O[C@@]3(C(=O)N(C)c4ccccc43)[C@@H]2C)cc1`, the composite z-score with Albumin (Bos taurus) is 0.748; in [2], 0.0833; in [3] it was -0.155; in experiment [4], 0.384; in [5] it was 0.136; in experiment [6], 0.177. Besides, the composite z-score was 1.05 in the experiment with Sam68 (KHDRBS1); 1.21 in experiment [7]; 0.664 in experiment [8]; 1.62 in experiment [9]; 1.08 in experiment [10]; 0.711 in experiment [11]. For the same compound, the composite z-score in [12] is -0.0177; in [13], 1.06; in experiment [14], 1.01; in the experiment with Lefty1, 1.11; in [16] it was -0.0039. The composite Z-score in experiment [1] was -0.0798 (inactive). Also, the z-score in experiment [15] was 1.61; in experiment [17], 0.59 (inactive).

`CCCCCCc1nc(-c2cc(C)c(OC)c(C)c2)cc2c1[Si](C(C)C)(C(C)C)O[C@H]2c1ccccc1`: the composite z-score is -0.0154 with Albumin (Bos taurus); -0.194 in experiment [2]; -0.0191 in experiment [3]; -0.398 in [4]; -0.301 in experiment [5]; -0.136 in experiment [6]. The composite z-score in the experiment on Sam68 (KHDRBS1) is -0.728; in experiment [7], -0.182; in [8], -0.152; in [9] it was -0.36; in experiment [10], -0.341; in experiment [11], -0.272. Further, the composite z-score in experiment [12] was -0.399; in [13], 0.0128; in experiment [14], -0.683; with Lefty1, -0.0906; in experiment [16], -0.372. Moreover, the composite Z-score in experiment [1] was -0.315 (inactive). Besides, the z-score was -0.705 in [15] and 0.844 (inactive) in experiment [17].

For the compound `CO[C@H]1COC(=O)[C@H](Cc2ccccc2)NC(=O)CC=C[C@@H](C)[C@H](OC)COC(=O)CC=C[C@@H]1C`, the composite z-score with Albumin (Bos taurus) is -0.108; in [2], 0.0319; in experiment [3], -0.0211; in experiment [4] it was -0.142; in experiment [5], 0.199; in experiment [6] it was -0.47. In addition, the composite z-score in the experiment on Sam68 (KHDRBS1) was 0.588; in experiment [7], 0.53; in experiment [8], 0.296; in experiment [9] it was 0.809; in experiment [10], 0.779; in [11], -0.237. In addition, the composite z-score is 0.256 in [12]; 0.424 in [13]; 0.144 in experiment [14]; 0.492 with Lefty1; -0.12 in experiment [16]. The composite Z-score in [1] was -0.225 (inactive). The z-score in [15] is 1.64; in experiment [17], -1.27 (inactive).

As for `CC(C)CN1C(=O)[C@@]2(Cc3ccccc31)c1ccccc1C(=O)N(C1CCCCC1)[C@H]2c1ccc(CO)cc1`, the composite z-score with Albumin (Bos taurus) was -0.436; in [2] it was -0.0647; in [3], -0.0433; in experiment [4], 0.781; in experiment [5] it was 0.878; in experiment [6], 1.23. The composite z-score in the experiment on Sam68 (KHDRBS1) was -0.18; in experiment [7], -1.43; in [8], -1.42; in experiment [9], -1.34; in experiment [10] it was -1.05; in experiment [11], -0.133. In addition, the composite z-score in experiment [12] was -1.04; in experiment [13], -0.447; in experiment [14], -0.914; with Lefty1, -1.28; in [16], -1.14. The composite Z-score in experiment [1] was 0.439 (inactive). Besides, the z-score is -0.269 in [15] and -0.275 (inactive) in experiment [17].

On to `COCCOC(=O)N1C(=O)[C@@]2(c3cc(C#CC4=CCCCC4)ccc31)[C@H](c1ccc(O)cc1)N1[C@H](c3ccccc3)[C@H](c3ccccc3)OC(=O)[C@H]1[C@@H]2C(=O)N1CCCCCCC1`, for which the composite z-score is -0.645 with Albumin (Bos taurus); 0.112 in experiment [2]; -0.122 in [3]; 0.425 in experiment [4]; 0.129 in experiment [5]; 0.135 in experiment [6]. For the same compound, the composite z-score stood at 1.29 in the experiment on Sam68 (KHDRBS1); 0.729 in experiment [7]; 1.12 in experiment [8]; 0.31 in experiment [9]; 1.15 in [10]; 1.45 in [11]. Further, the composite z-score in experiment [12] was found to be 0.694; in experiment [13], 1.23; in experiment [14], 1.22; with Lefty1, 1.12; in experiment [16], 0.576. Besides, in experiment [1], the composite Z-score is 1.69 (inactive). For the same compound, the z-score in [15] is 1.99; in experiment [17], -1.72 (inactive).
